Screens deposited in PubChem BioAssay by several laboratories.
Cdc25B block – human M-phase inducer phosphatase 2 inhibition; recombinant Cdc25B, OMFP fluorescence Ex485/Em525; inhibition, %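 (compounds tested at 10 µM final in the well)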; actives 0.1% (n = 65,000); AID 368; in the data active = inhibition above about 50%
DUSP1 inh – inhibitors of human MKP-1 phosphatase | actives 0.15% (n = 65,000) | recombinant MKP-1, OMFP hydrolysis fluorescence | inhibition, %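 (compounds tested at a single concentration somewhere between 10 and 100 µM)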 | P28562;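 active = inhibition above about 50%, limit read from the data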;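 note: 0% = DMSO max control wells and 100% = wells with enzyme stopped by NaOH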
PKA kinase inh – blocks human protein kinase A activity. AID 524. P17612. actives 0.1% (n = 65,000). inhibition, % at 6 µM. PKA Kemptide phosphorylation, Kinase-Glo ATP luminescence;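 active = inhibition above the screen-wide mean inhibition plus 3 SD, cut at about 21% in these data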
WNV protease inh – WNV NS2B-NS3 proteinase inhibition | WNV NS2B-NS3 protease, fluorogenic substrate Ex360/Em465; stronger effect = lower value | z-score (test concentration not listed) | actives 0.18% (n = 65,000); in the data active = z-score below about -3
Target sequence (P06935 1371-1501 limits assumed): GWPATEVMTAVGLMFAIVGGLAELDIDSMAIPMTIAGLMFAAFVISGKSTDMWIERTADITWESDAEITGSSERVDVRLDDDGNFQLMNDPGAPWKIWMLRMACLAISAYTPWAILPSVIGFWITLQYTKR
Target sequence (P06935 1502-1679 limits assumed): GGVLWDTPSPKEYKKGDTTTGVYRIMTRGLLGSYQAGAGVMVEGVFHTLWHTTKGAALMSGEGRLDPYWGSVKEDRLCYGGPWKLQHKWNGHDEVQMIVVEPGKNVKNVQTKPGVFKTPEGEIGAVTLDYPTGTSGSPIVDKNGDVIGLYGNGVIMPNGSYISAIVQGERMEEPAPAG
ROCK2 blocker – blocks human Rho kinase 2 activity | AID 604 | actives 0.35% (n = 60,000) | purified ROCK2, Kinase-Glo ATP depletion luminescence | inhibition, % at 6 µM | O75116;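 active = inhibition above the screen-wide mean inhibition plus 3 SD, cut at about 18% in these data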;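 note: plate controls were DMSO wells for no effect and Y-27632 control wells after no-enzyme background subtraction for full effect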
Active calls of the source: *; . = no result given. Hits are enriched below; roughly 0.67% of the tested compounds scored in any of these assays.

SMILES | Cdc25B block | DUSP1 inh | PKA kinase inh | WNV protease inh | ROCK2 blocker
COc1cccc(C2CC(c3cccc(C)c3)n3ncnc3N2)c1 (configuration not stated) | -39 | 3 | 7 | 0.64 | 1
COc1ccc2nc(NC(=O)CSc3nc4cccnc4n3C)sc2c1 | -1 | 12 | 9 | -6.4* | 5
COc1cc(/C=N\n2nnnc2N)ccc1OCc1ccc(F)cc1 | -1 | 7 | 4 | -0.62 | 18*
COc1cc(NC(=O)c2ccco2)c(OC)cc1NC(=O)CSc1ncc(-c2ccc(F)cc2)[nH]1 | -29 | -31 | 1 | -0.43 | 6
CCN(CC)CCCNC(=O)c1c(O)c2c([nH]c1=O)CCCC2 | -4 | 1 | 9 | 0.94 | 10
Cc1csc(NC(=O)c2sc3nc(-c4cccs4)ccc3c2N)n1 | 2 | 29 | 6 | -0.38 | 9
Cc1cc(N2CCC(C(=O)NC3CCCCC3)CC2)nc(-c2ccccc2)n1 | -1 | 9 | 11 | -4.8* | 4
Cc1ccccc1S(=O)(=O)Cc1ccc(C(=O)NCCCOC(C)C)o1 | -1 | 18 | 6 | -5.6* | 5
c1nc(N2CCOCC2)c2[nH]cnc2n1 | -3 | -2 | 15 | -1.3 | 26*
O=C(CSc1ncc(-c2ccc(F)cc2)[nH]1)Nc1cccc(O)c1 | -2 | -21 | 9 | -0.57 | 25*
Cc1ccc(NC(=O)C2CCN(S(=O)(=O)c3cccc4nonc34)CC2)nc1 | -17 | 2 | -1 | -4.8* | 0
Cc1nn(C(C)C(=O)N2CCCCC2)c(=O)c2c1sc1ccccc12 (configuration not stated) | -8 | 67* | -1 | -0.51 | -3
CCC(=O)Nc1ccc(C(=O)Cn2nc(C(=O)O)c3ccccc3c2=O)cc1 | -2 | 7 | 11 | -1.1 | 33*
CCOC(=O)c1[nH]c2ccc(OC)cc2c1NC(=O)c1ccc2c(c1)OCO2 | -6 | 16 | 1 | 0.61 | .
O=C(c1ccccc1Br)N1CCN(c2ccccc2)CC1 | -8 | 6 | 5 | 0.96 | 0
O=C(O)C1=C(C(=O)Nc2ccc(F)c(Cl)c2)CCCC1 | -4 | -2 | -3 | 1.3 | 2
COC(=O)CCC(=O)Nc1ccc(NC(=O)CCC(=O)OC)cc1 | -7 | -2 | 8 | -0.96 | 4
Cc1ccc(/C=c2\sc3nc(-c4ccco4)nn3c2=O)o1 | 20 | 9 | 10 | -1.5 | 8
CCCCCC1CCC(C(=O)O)CC1 (configuration not stated) | -4 | 54* | 10 | -1.3 | 4
COC(=O)c1sc2cnccc2c1N | -13 | 7 | 17 | 1.6 | 42*
COc1ccc(-c2coc3cc(O)cc(O)c3c2=O)cc1 | -1 | -2 | 0 | 0.11 | -1
COc1ccccc1-n1c(C)nnc1SCC(=O)Nc1cc(C)cc(C)c1 | 3 | 10 | 0 | -9.1* | 5
OCCNC1=NCCN1 | 0 | -3 | 4 | -3.2* | 1
COc1ccc2[nH]c(=O)c(CN(C)C(=O)COc3ccccc3)cc2c1 | -2 | -16 | 5 | -1.1 | 5
Cc1nn(C(C)C(=O)O)c(=O)c2c1sc1ccccc12 (configuration not stated) | 4 | 29 | 2 | -0.34 | 0
SMILES | Cdc25B block | DUSP1 inh | PKA kinase inh | WNV protease inh | ROCK2 blocker
Cn1c(CSCc2ccc(F)cc2)nnc1SCC(=O)Nc1nccs1 | -7 | -1 | 4 | 0.26 | 8
COC(=O)CCC(=O)Oc1ccc(OC(=O)CCC(=O)OC)cc1 | 59* | 56* | . | 1.4 | .
CCC1CCCCN1c1nc(-c2ccncc2)nc2ccccc12 (configuration not stated) | 5 | -10 | 62* | -0.39 | 15
Cc1cccc2cc(=O)[nH]c(C)c12 | -1 | -4 | 8 | 0.14 | 18*
COC(=O)c1ccccc1NC(=O)c1cc(C2CC2)on1 | -14 | 11 | 6 | -2.3 | 2
CCn1cc(C(=O)N2CCn3c(nc4ccccc43)C2)c(=O)c2ccc(C)nc21 | -2 | 7 | 8 | -0.8 | 8
Cc1oc2c(CN(C)C)c(O)ccc2c(=O)c1-c1ccc2ccccc2n1 | 2 | -3 | 5 | -3.1* | -1
CC(C)(C)C(=O)c1sc(Nc2ccccc2)nc1N | -13 | 85* | 14 | -0.39 | 27*
Cc1ccccc1S(=O)(=O)Cc1ccc(C(=O)NCc2cccnc2)o1 | -12 | 15 | 7 | 0.23 | 6
